From PubChem BioAssay (NCI) come the findings set out here.

The panel holds about 83,000 compounds, 20% with a hit somewhere; the sample as a whole holds those more often.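 Compound tested at a single concentration for 48 hours in 96-well plates; a percent growth value below 10 was scored as active.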 Activity calls are given as the source filed them.

The test system of the test is SNB-19 CNS. Description: NCI-60 one-dose screen, 48 h (100 = growth as untreated, 0 = no growth, -100 = all killed). Particulars: 10 µM unless noted. On the procedure: Growth inhibition of the SNB-19 human tumor cell line is measured as a screen for anti-cancer activity. Cells are grown in 96 well plates and exposed to the test compound for 48 hours. Compounds are tested at a single concentration, which is 10^-5 M for most compounds. The reported endpoint is percent growth (GI% or GIPRCNT), where numbers from 0 - 100% represent growth inhibition, and numbers from -100% - 0 represent cell death. For example, a value of 40 represents 60% growth inhibition. A value of 0 means no net growth occurred over the course of the experiment. A value of -40 indicates 40% of cells at the beginning of the experiment died by the end of the experiment. A value of -100 means all cells are dead at the end of the experiment.
NCI-60 Human Tumor Cell Lines Screen was performed using the standard one-dose NCI protocol, which is described in more detail at https://dtp.cancer.gov/discovery_development/nci-60/default.htm.
Compounds with GIPRCNT values below 10 were considered active. Activity score was based on GIPRCNT using the following formula: […]
Score is 0 for GIPRCNT values of 100 or above, 50 for GIPRCNT values of 0, and 100 for GIPRCNT values of -100.
For `Cc1ccc(N2CCN(C(C)C(N)=O)CC2)cc1` (stereo not given), the growth is 101% (inactive).

For the molecule `O=[N+]([O-])c1ccc(-c2cn(-c3ccccc3)c(-c3ccccc3)n2)cc1`, the growth was 36.3% (inactive).

With `Cc1ccc2ccccc2c1C[n+]1ccccc1`, the growth was 101% (inactive).

As to `CCN1C(=O)N(CC)C2C1NN=c1s/c(=C\c3cccnc3)c(=O)n12` (stereo not given), the growth is 29.2% (inactive).

For `c1ccc(-c2nc(N3CCNCC3)c3nc(-c4ccccc4)oc3n2)cc1`, the growth is 5.98% (active).

Turning to `O=C1/C(=C/c2ccc(Cl)cc2)CN(Cc2cn(CCNc3ccnc4cc(Cl)ccc34)nn2)C/C1=C\c1ccc(Cl)cc1`, the growth was -92.2% (active).

Regarding `Clc1ccccc1-c1nc2ccccc2[nH]1`, the growth is 90% (inactive).

For the molecule `C=C[C@@H]1C[C@@H]2Cc3cc(Cl)ccc3N1O2`, the growth was 113% (inactive).

Turning to `CN(CCCCN(C[C@H]1Cc2ncccc2CN1)[C@H]1CCCc2cccnc21)C1CCC(F)(F)CC1`, the growth was 90.5% (inactive).

Regarding `Nc1nc(=O)c2ccccc2s1`, the growth is 104% (inactive).

With `c1cc2[nH]ncc2cc1-c1nc2ccc3[nH]ncc3c2c2c1CCC2`, the growth was 69.5% (inactive).

Turning to `O=[N+]([O-])c1ccc(Sc2ncccn2)c([N+](=O)[O-])c1`, the growth is 99.3% (inactive).

As to `COc1cc(-c2ncn(/C=C\C(=O)OC(C)C)n2)cc(C(F)(F)F)c1`, the growth was 11.8% (inactive).

With `COc1ccc(/C(C#N)=C/c2cc(OC)c(OC)c(OC)c2)cc1`, the growth is 66.3% (inactive).

For the molecule `Cc1ccc(/C=C2\CN(C(=O)CCN3CCC(=NO)CC3)C/C(=C\c3ccc(C)cc3)C2=O)cc1`, the growth is 7.61% (active).

Turning to `C/C(=N/NC(=S)Nc1ccccc1)c1nc2ccc(Cl)cc2[nH]1`, the growth was -33.7% (active).

In the case of `ClC(Cl)c1nc(-c2ccccc2)nc2cc(-c3ccccc3)nn12`, the growth is 55.7% (inactive).

In the case of `CC(=O)OC[C@]12CC[C@H]3[C@@H](C[C@H]4O[C@]45CC=CC(=O)[C@]35C)[C@]1(O)CC[C@@]2(O)[C@@](C)(O)C1CC(C)=C(C)C(=O)O1` (stereo not given in full), the growth was 5.89% (active).

On to `CN1CCN(Cc2ccc(NC(=O)c3cncc(C#Cc4cnc(N)c5cnccc45)c3)cc2C(F)(F)F)CC1`, for which the growth was 32% (inactive).

As for `CCOC(=O)C1CCNC(=O)C1=O` (stereo not given), the growth was 101% (inactive).

As for `Nc1nc(-c2ccccc2)c(CCCOc2ccc(NC(=O)CBr)cc2)c(=O)[nH]1`, the growth was 91.1% (inactive).

As to `COc1cc(/C=N\NC(=O)CN2CCN(c3cc4c(cc3F)c(=O)c(C(=O)N/N=C/c3cc(OC)c(OC)c(OC)c3)cn4C3CC3)CC2)cc(OC)c1OC`, the growth is 19.1% (inactive).

For the molecule `COc1ccc2c(c1)[nH]c(=O)c1c3cc(OC)ccc3cn21`, the growth was 25.8% (inactive).

As for `Cc1csc(NC(c2ccccc2)c2c(C)nc3ccccn23)n1` (stereo not given), the growth was 93.5% (inactive).

Consider `COc1ccc(Cn2cc3c(c2-c2cc(OC)c(OC)c(OC)c2)CCc2cnoc2-3)cc1`, for which the growth is 44.3% (inactive).

Consider `NC(=N\N=C/c1ccc(O)cc1)/C(N)=N\N=C/c1ccc(O)cc1`, for which the growth is 92.7% (inactive).

With `O=C(c1ccccc1)C1OC1c1ccc([N+](=O)[O-])cc1` (stereo not given), the growth was 95.3% (inactive).

Regarding `CCOC(=O)/C(C#N)=C1/C(=O)Nc2ccccc21`, the growth was 104% (inactive).

`C/C(=C\c1ccc(OCC(=O)O)c(Cl)c1Cl)[N+](=O)[O-]`: the growth is 115% (inactive).

Regarding `O=C1NN(C(=O)c2ccc(Cl)cc2)C(c2ccccc2)=N/C1=C\c1ccc(F)cc1`, the growth was 78.8% (inactive).

Turning to `COc1ccc(C2CC(c3ccc(OC)cc3OC)=NN2c2ccc(S(N)(=O)=O)cc2)cc1` (stereo not given), the growth is 85.7% (inactive).

For `CCCCCCCCCCCCCCCCNC(=O)OC(C)C`, the growth was 95.5% (inactive).

Consider `N[C@H]1CN(C(=O)c2cc3cc(Br)c(F)c(F)c3[nH]2)C[C@@H]1O`, for which the growth is 96.6% (inactive).

With `Cn1c2ccc(Br)cc2c2c3c(c4c5ccccc5[nH]c4c21)C(=O)N(O)C3=O`, the growth is -35.8% (active).

For the molecule `O=C(Nc1cccc(-n2cc(-c3ccncc3)c(-c3ccc(Cl)c(O)c3)n2)c1)Nc1cc(C(F)(F)F)cc(C(F)(F)F)c1`, the growth is 11.3% (inactive).

As for `N/C(=N\C(N)=N\c1nc2ccccc2s1)c1ccncc1`, the growth was 69.5% (inactive).

As for `NC(N)=Nc1nc2ccccc2o1`, the growth is 99.7% (inactive).

In the case of `CC(C)(C)n1cc(-c2ccnc(NCCCNS(=O)(=O)c3cccc(F)c3)c2)c(-c2cccc(O)c2)n1`, the growth was 75.7% (inactive).

As to `COC(OC)c1ccccc1`, the growth is 121% (inactive).

Regarding `COc1ccc(-c2nc(/C=N/Nc3cc(C)nc4ccc(Cl)cc34)c(C)o2)cc1`, the growth is -90.4% (active).
